Compounds without any hit were thinned out: in the full panel of roughly 83,000, 20% have a hit.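 Treatment: one concentration, 48 hours, 96-well format. Scoring: percent growth, with anything below 10 considered active.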 Unmarked numbers belong to inactive results. The source made the active and inactive calls.
test system: NCI-H322M lung; experiment: NCI-60 one-dose screen, 48 h (100 = growth as untreated, 0 = no growth, -100 = all killed); conditions: 10 µM unless noted
Description: Growth inhibition of the NCI-H322M human Non-Small Cell Lung tumor cell line is measured as a screen for anti-cancer activity. Cells are grown in 96 well plates and exposed to the test compound for 48 hours. Compounds are tested at a single concentration, which is 10^-5 M for most compounds. The reported endpoint is percent growth (GI% or GIPRCNT), where numbers from 0 - 100% represent growth inhibition, and numbers from -100% - 0 represent cell death. For example, a value of 40 represents 60% growth inhibition. A value of 0 means no net growth occurred over the course of the experiment. A value of -40 indicates 40% of cells at the beginning of the experiment died by the end of the experiment. A value of -100 means all cells are dead at the end of the experiment.
NCI-60 Human Tumor Cell Lines Screen was performed using the standard one-dose NCI protocol, which is described in more detail at https://dtp.cancer.gov/discovery_development/nci-60/default.htm.
Compounds with GIPRCNT values below 10 were considered active. Activity score was based on GIPRCNT using the following formula: […]
Score is 0 for GIPRCNT values of 100 or above, 50 for GIPRCNT values of 0, and 100 for GIPRCNT values of -100.

SMILES | growth
C#CCNC(=O)[C@]1(C)CC[C@]2(C)CC[C@@H]3C(=CC[C@H]4[C@@]3(C)CC[C@H]3C(C)(C)C(=O)CC[C@]43C)[C@@H]2C1 | 90.9%
COc1c(Cl)c2c(c(OC)c1OC)-c1ccc(SC)c(=O)cc1[C@@H](NC(=O)OCC(F)(F)F)CC2 | 33.6%
Nc1n[nH]c2cccc(C#Cc3cccc(C(=O)Nc4cccc(C(F)(F)F)c4)c3)c12 | 86.4%
Oc1c(Cl)cc(Cl)c(Cl)c1CNCCNCc1c(O)c(Cl)cc(Cl)c1Cl | 21.8%
CC(C)N1C(=O)/C(=C2\SC(=S)N(C(C)C)C2=O)SC1=S | 94%
CNC(=O)c1cccc(Cn2nc(C)c(NC(=O)c3ccc(COc4ccc(C(F)(F)F)cc4C)cc3)c2C)c1 | 88%
CCN1C(=O)/C(=C/C(=O)OC)S/C1=N\NC(=O)c1cc2ccc1/C=C\c1ccc(cc1)/C=C\2 | 92.3%
CCOC(=O)CCN(CC(C)C)C(=S)Nc1ccccc1 | 107%
CN1CCN(C(=O)[C@]23CCC(C)(C)C[C@H]2C2=CC[C@@H]4[C@@]5(C)C/C(=C/c6ccncc6)C(=O)C(C)(C)[C@@H]5CC[C@@]4(C)[C@]2(C)CC3)CC1 | 87.6%
O=C1OC(Cc2ccccc2)C1c1ccccc1 (stereo not given) | 110%
CCN(CC)CCn1c(=O)c2cc(OC)c(OC)cc2c2ccc3cc4c(cc3c21)OCO4 | 41%
COc1cc2c(c(O)c1Br)C(=O)c1c(O)cc(C[C@H](C)O)cc1[C@H]2[C@H]1c2cc(C[C@H](C)O)cc(O)c2C(=O)c2c1cc(OC)c(Br)c2O | 17.2%
CN(C)c1ccc(C2C(C#N)=C(/N=C/c3ccccc3)Oc3c2ccc2ccccc32)cc1 (stereo not given) | 98.5%
COc1ccc(/C=C/c2nc(Nc3ccc(S(=O)(=O)Nc4nc(C)cc(C)n4)cc3)c3ccccc3n2)cc1 | 29%
O=C(NCCNc1nccc(-c2c(-c3cccc(F)c3)nc3sccn23)n1)c1ccc(Cl)cc1 | 66.3%
O=C(CSc1nc2sc3c(c2c(=O)n1-c1ccc(Cl)cc1)CCCC3)Nc1nc(-c2cccc(Br)c2)cs1 | 87.8%
O=C(O)c1ccc2c(c1)C(=O)N(Cc1ccccc1)C2=O | 96%
O=C(/C=C/c1ccc[nH]1)c1ccc(-n2ccc(C(F)(F)F)n2)c(F)c1 | 85.1%
CC1(C)NCCC[C@]2(C)[C@H]3CC(=O)[C@H]4[C@@H]5C[C@](C)(CO)CC[C@]5(C)CC[C@@]4(C)[C@]3(C)CC[C@@H]12 | 98.2%
Cc1cc2cc3ccc(N(C)C)cc3nc2cc1N | -5.9% (active)

SMILES | growth
COc1ccc(C(=O)/C=C/c2cc3ccccc3n3nnnc23)cc1 | 103%
O=C1c2cccc3c(-c4ccc5c(c4)ncn5C4CCCCC4)ccc(c23)C(=O)N1CCO | 91.8%
Cc1cc(C)c(S(=O)(=O)Oc2ccccc2[N+](=O)[O-])c(C)c1 | 52.6%
O=S(=O)(NCCCNc1nccc(-c2c(-c3cccc(F)c3)nc3sccn23)n1)c1cccc(F)c1 | 79.9%
CCCCCCCCCCCCCCCC[N+]1(C)CCN(SN2CC[N+](C)(CCCCCCCCCCCCCCCC)CC2)CC1 | 80.3%
Cc1ccc(C(=O)/C(=C\c2ccc([N+](=O)[O-])cc2)S(=O)Cc2ccc(F)cc2)cc1 (stereo not given) | 72.6%
N#CC1C(C#N)C(C(=O)c2ccc(Br)cc2)N2c3ccccc3C=CC12 (stereo not given) | 93.4%
COc1cc2nc(-c3ccc(Cl)cc3)cc(OCCCN3CCC(O)CC3)c2cc1OC | 58.3%
Cc1nc2sccn2c1-c1nc2sccn2c1/C=C1/C(=O)Nc2ccccc21 | 67.1%
NC(=O)Nc1ccc(-n2cnc3cc(-c4ccc(O)cc4)ccc32)cc1 | 101%
O=C1Nc2cc(-c3cccc(O)c3)ccc2/C1=C/c1ccc[nH]1 | 21.8%
O=[N+]([O-])c1cc(Br)c2cccc3c2c1CC3 | 106%
O=C(/C(=C\c1ccc([N+](=O)[O-])cc1)S(=O)Cc1ccc(F)cc1)c1ccc(F)cc1 (stereo not given) | 79.9%
CC(=O)c1ccc(NS(=O)(=O)c2cccc(C(=O)Nc3ccc(Br)cc3)c2)cc1 | 89% [25 µM]
COc1cc(/C=C\C(=O)O)ccc1OCc1ccccc1 | 117%
CCCCCN1C=C/C(=C\C(=O)N(C)c2ccc(Oc3ccccc3)cc2)c2ccccc21 | 89.8%
Cc1nn(-c2ccccc2)c(Cl)c1/C=N\N=c1/sc2ccccc2n1C | 97.5%
CC(=O)CCC(=O)OCc1cc(=O)c(O)co1 | 98.2%
COc1ccc(C(=O)c2cc(C)c(OC)c(C)c2)c(OC)c1OC(=O)C(Cl)Cl | 42.8%
O=S(=O)(NCCNc1nccc(-c2c(-c3cccc(F)c3)nc3sccn23)n1)c1ccccc1 | 51.5%

From PubChem BioAssay (NCI)
